TRHR agonist-1 – agonists of human TRH receptor; P34981; TRHR cells, calcium flux fluo-8, FDSS agonist mode; activation, % at 2 µM; actives 0.18% (n = 360,000); AID 493084; also: 0% is about no effect
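TRHR-expressing cells, plated overnight in medium with 10% serum, were loaded with fluo-8 calcium dye at room temperature. After a 10 s baseline, library compound was pin-added and calcium release was recorded kinetically (ex 480/em 530) as agonist response.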
D1 antagonist – antagonists of human D1 dopamine receptor. P21728. HEK293 TREx D1 cells, calcium flux, dopamine EC80; active compounds read low. activity change, negative = inhibition, % at 10 µM. AID 504652. actives 3.2% (n = 360,000); in the data active = activity change below about -30%; also: % is scaled to controls: 0 for no effect and ±100 for the full control effect
Target sequence (P21728 whole entry, looked up): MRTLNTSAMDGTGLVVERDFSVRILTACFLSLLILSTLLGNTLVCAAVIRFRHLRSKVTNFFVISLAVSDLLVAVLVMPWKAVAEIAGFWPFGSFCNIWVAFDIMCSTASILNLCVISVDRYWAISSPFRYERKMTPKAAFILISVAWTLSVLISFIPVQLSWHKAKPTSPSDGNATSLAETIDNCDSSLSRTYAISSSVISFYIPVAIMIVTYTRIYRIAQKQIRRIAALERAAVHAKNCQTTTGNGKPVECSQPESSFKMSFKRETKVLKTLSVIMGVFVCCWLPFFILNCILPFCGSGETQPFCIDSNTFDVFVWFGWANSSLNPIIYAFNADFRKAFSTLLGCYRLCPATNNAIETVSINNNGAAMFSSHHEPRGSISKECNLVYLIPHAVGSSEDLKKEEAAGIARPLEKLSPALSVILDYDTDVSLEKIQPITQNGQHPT
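Cells carrying a force-coupled, tetracycline-inducible human D1 receptor report calcium flux. Each well gets a 10 s baseline, compound with 180 s monitoring, then an EC80 dopamine stimulus with a second 180 s kinetic read.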
D1 ag – activates the human D1 dopamine receptor; HEK293 T-REx D1 cells, calcium flux, agonist mode; activation, % at 2 µM; actives 1% (n = 360,000); AID 504660; also: 0% is about no effect
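Inducible HEK293 T-REx D1 cells, force-coupled to calcium signalling, were plated at 4000 cells/well with tetracycline and held overnight at 30 C. After no-wash calcium dye loading, compound-evoked calcium rise over 180 s flagged agonists.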
TRHR enhancer-1 – allosteric enhancers of human TRH receptor; enhancement, % at 2 µM; actives 0.66% (n = 360,000); TRHR cells, fluo-8 calcium fluorescence, EC20 TRH enhancement; in the data active = enhancement above about 30%; also: 0% is about no effect
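TRHR-expressing cells loaded with fluo-8 calcium dye were read kinetically (ex 480/em 530) during compound addition, then stimulated with an EC20 of TRH (10 nM final). Enhancement of the Gq-mediated intracellular calcium response was scored.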
D1 potentiator – human D1 dopamine receptor positive modulation; P21728; AID 504651; actives 0.036% (n = 360,000); potentiation, % at 10 µM; HEK293 TREx D1 cells, calcium flux, dopamine EC20 potentiation; in the data active = potentiation above about 30%; also: 0% is about no effect
TRHR enhancer-2 – confirmation of human TRH receptor allosteric enhancers | shares compounds with TRHR enhancer-1 | TRH receptor cell assay, enhancer confirmation qHTS | activity change, negative = inhibition, % at 46.1 µM | 970 tested, under 10 active; active = well fitted curve in the direction sought with a large enough effect; inconclusive = small, poorly fitted or top-dose-only effect, or another doubt; inactive = no such curve, though single readings can be large; an effect the other way counts as inactive or inconclusive;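 also: compound effect scored on response to added TRH at EC20 of 10 nM; 0% is about no effect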
TRHR agonist-2 – human TRH receptor agonism confirmation; TRHR-expressing cells, agonist activation read-out; AID 493078; shares compounds with TRHR enhancer-1; Potency, µM (top dose mostly 46.1 µM), for inactives: at the highest dose activation, hits mostly activators; actives 8% (n = 970); active = well fitted curve in the direction sought with a large enough effect; inconclusive = small, poorly fitted or top-dose-only effect, or another doubt; inactive = no such curve, though single readings can be large; an effect the other way counts as inactive or inconclusive; also: potency is read from the fitted curve at half-maximal effect; 0% is about no effect; nearly all actives have a fitted effect of over 75% in size
The depositor's hits bear a star; ? = inconclusive; / = no result shown. In the library only some 4.6% were active in any assay of this set; here they are far more common. Rule as the data show it, unless noted: active = activation above about 30%; inactive = the rest.

SMILES	TRHR agonist-1	D1 antagonist	D1 ag	TRHR enhancer-1	D1 potentiator	TRHR enhancer-2	TRHR agonist-2
Cc1cc(C(=O)NCc2cccc(Cl)c2)c2ccccc2n1	-1	-33*	2	4	-11	/	/
Cc1cccc(N(C(=O)c2csnn2)C(C(=O)NC2CCCCC2)c2ccncc2)c1 (configuration not stated)	0	12	0	54*	-2	-9	1%
CC(C)(C)n1nnnc1C(c1cccnc1)N(Cc1ccccc1)Cc1ccco1 (configuration not stated)	-1	-10	3	10	-4	/	/
CCO[C@H]1OC(C(=O)NC2CC2)=C[C@@H](C)[C@@H]1CCCO	-1	16	-3	44*	5	-1	-1%
CCCOc1ccc(CCc2n[nH]c(=S)n2-c2ccccc2)cc1	-1	4	6	4	2	/	/
CC(C)C(NC(=O)OCc1ccccc1)C(=O)NC(Cc1ccc(O)cc1)C(=O)O (configuration not stated)	0	0	4	-1	6	/	/
c1ccc(CN2C3=NCCCN3c3ccccc32)cc1	0	-1	0	6	-2	/	/
Cc1cc([N+](=O)[O-])ccc1NC(=O)c1ccco1	-1	-7	6	46*	0	-3	0%
O=C(NCc1cccs1)Nc1cc(Cl)ccc1Cl	-4	1	16	41*	-9	-5	3%
COc1ccccc1CNC(=O)COC(=O)Cc1cccs1	-1	8	2	43*	0	-6	1%
CCCc1cc(=O)n2[nH]c(NC(=O)c3ccccc3Cl)nc2n1	0	3	0	17	2	/	/
CCCCCc1ccc(OCCCC[n+]2ccc(C)cc2)c(CCCCC)c1	35*	-12	202*	-11	20	-13	?
O=C1/C(=C/c2cccc(O)c2)SC(=S)N1CC1CCCO1 (configuration not stated)	1	-24	2	1	-14	/	/
CN(Cc1ccccc1)C(=O)Cn1c(=O)c2cccn2c2ccc(F)cc21	1	-2	7	-5	4	/	/
CCOC(=O)CN1C(=O)S/C(=C/c2ccc3c(c2)n(C)c(=O)n3C)C1=O	0	6	1	-3	1	/	/
O=C(O)C1CC=CCC1C(=O)NCCCN1CCCC1=O (configuration not stated)	0	-14	4	45*	2	1	-1%
Cc1cc(O)c(C2(C(F)(F)F)NCCNC2=O)cc1C (configuration not stated)	2	2	4	43*	-5	-3	0%
CN(C)Cc1c(O)ccc2c1O/C(=C\C=C\c1ccccc1)C2=O	28	7	45*	-3	1	-3	18µM*
COC(=O)c1c(C)sc(-c2c(-c3ccc4c(c3)OCCO4)[nH]c3c2c(=O)[nH]c(=O)n3C)c1O	2	2	0	-8	1	/	/
CN1CCS/C1=C\C=C1/SC(=S)N(CC(=O)O)C1=O	29	6	129*	2	-7	23	21µM*
CC(=O)Nc1nc2n(n1)C(c1ccccc1)C=C(c1ccccc1)N2 (configuration not stated)	39*	-8	9	2	-13	-2	?
O=c1c2sccc2n(Cc2cc(=O)n3cc(Cl)ccc3n2)c(=O)n1-c1ccccc1	-1	2	4	0	0	/	/
COc1ccccc1CNc1nc2ccc(C)cc2n2nnnc12	1	-2	4	0	-1	/	/
CC(=O)c1cccc(NC(=O)c2cc3sc(Cl)cc3n2C)c1	0	-6	9	10	-7	/	/
NC(=O)c1ccc[n+]([C@H]2O[C@@H](COP(=O)([O-])OP(=O)(O)OC[C@H]3O[C@@H](n4cnc5c(N)ncnc54)[C@H](O)[C@@H]3O)[C@H](O)[C@@H]2O)c1	27	20	190*	9	23	-1	?
SMILES	TRHR agonist-1	D1 antagonist	D1 ag	TRHR enhancer-1	D1 potentiator	TRHR enhancer-2	TRHR agonist-2
CCc1ccccc1Nc1nn2c(=O)c3ccc(C(=O)NC4CCCCC4)cc3nc2s1	0	-9	1	3	0	/	/
CCc1ccccc1NC(=O)Nc1cc(C(=O)NCc2ccc(C)cc2)ccc1N1CCCC1	-1	-5	-2	4	0	/	/
C=CCn1cc(C(=O)N2CCN(C)CC2)c(=O)c2cc(S(=O)(=O)N(CC)CC)ccc21	1	-14	3	53*	-6	-4	-1%
COc1ccccc1N(CC(=O)NCc1cccnc1)S(C)(=O)=O	0	20	1	48*	-1	8	1%
Nc1cc(=O)nc(SCC(=O)Nc2ccc(F)cc2)n1-c1cccc(Cl)c1	-2	0	2	6	-1	/	/
COc1c(C)cc(C(=O)C2CCCN(C(=O)CCc3scnc3C)C2)cc1C (configuration not stated)	-1	0	4	53*	-6	-3	-1%
COc1ccc(C2/C(=C(\O)c3ccc4c(c3)OCCO4)C(=O)C(=O)N2c2nc(C)c(C(C)=O)s2)cc1 (configuration not stated)	0	-14	2	41*	-7	2	2%
CCCCCCc1cc2cc(C(=O)Nc3ccccc3)c(=O)oc2cc1O	30*	-8	7	-10	-6	5	1%
COc1cc(C(=O)N2CCC(c3nc4ccccc4o3)CC2)cc(OC)c1OC	0	4	-3	0	0	/	/
COc1ccccc1C(=O)Nc1ccnn1C1CCN(C/C=C/c2ccc(F)cc2)CC1	-1	-32*	23	47*	-2	2	1%
COc1ccc(-n2cc3c(c2-c2cccc(Br)c2)c(=O)n(C)c(=O)n3C)cc1OC	-1	-3	-3	4	4	/	/
Clc1ccc(CNC2CCCC2)c(Cl)c1	0	10	2	8	5	/	/
O=C(CN1CCCC1)N1c2ccccc2Sc2ccc(Cl)cc21	2	5	3	47*	1	-5	2%
c1ccc(-c2cn3nc(-c4ccccc4)c(-c4ccccc4)nc3n2)cc1	50*	5	73*	-7	-6	6	21µM*
Cc1cnc(C(=O)OCC(=O)Nc2cccc(S(=O)(=O)N3CCCCC3)c2)cn1	2	-1	3	2	3	/	/
CCOc1ccc(OCC)c(Nc2ccc3cc(S(=O)(=O)N4CCCC4)ccc3n2)c1	0	20	1	1	2	/	/
Cc1nc(C)n(CC(O)COc2ccc3cc(Br)ccc3c2)n1 (configuration not stated)	-1	-32*	47*	44*	-11	?	6%

Bioassay records as filed in PubChem.
